An excerpt weighted towards active compounds, which were near 11% of everything screened.
JMJD2A Tudor inh = qHTS Assay for Inhibitors of JMJD2A-Tudor Domain; AlphaScreen JMJD2A-Tudor / H3K4me3 peptide binding; Lysine-specific demethylase 4A (Homo sapiens), O75164; actives 4.4% (n = 390,000); Potency, µM (doses to about 114 µM), usual class: inhibitors; also: nearly all actives have a fitted effect of over 50% in size
HP1b chromo inh = HTS for Inhibitors of HP1-beta Chromodomain Interactions with Methylated Histone Tails | Potency, µM (series often up to 114 µM), most hits filed as inhibitors | actives 0.56% (n = 390,000) | AlphaScreen HP1-beta / biotin-H3K9me3 peptide binding; also: nearly all actives have a fitted effect of over 70% in size
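HP1-beta protein (50 nM final) preincubated 30 min at room temperature with biotinylated H3(1-18)K9me3 peptide (50 nM) in PBS pH 7.4, 0.01% Tween-20, then compound added for 30 min. AlphaScreen streptavidin donor/nickel chelate acceptor beads (10 ug/mL final), 30 min dark, luminescence read.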
L3MBTL1 inh = qHTS Assay for the Inhibitors of L3MBTL1; Lethal(3)malignant brain tumor-like protein 1 (Homo sapiens), Q9Y468; AlphaScreen L3MBTL1–H3K9me1 peptide binding; Potency, µM (doses to about 57.1 µM), actives largely listed as inhibitors; actives 0.66% (n = 230,000); AID 485360, 2010; also: nearly all actives have a fitted effect of over 60% in size
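L3MBTL1 50 nM + b-AHA-H3(1-15)K9me1 75 nM, 30 min RT; compound added, 30 min RT; streptavidin donor/Ni-chelate acceptor beads 10 ug/mL each final, 30 min RT dark; AlphaScreen read.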
BAZ2B inh = qHTS Assay for Inhibitors of BAZ2B | Bromodomain adjacent to zinc finger domain protein 2B (Homo sapiens), Q9UIF8 | AID 504333, 2011 | AlphaScreen BAZ2B-H3K14Ac peptide displacement | Potency, µM (series often up to 114 µM), actives largely listed as inhibitors | actives 4.4% (n = 360,000); also: nearly all actives have a fitted effect of over 60% in size
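AlphaScreen displacement: compounds (up to 110uM) incubated 30 min at room temperature with a preformed 50 nM BAZ2B/50 nM biotinylated H3K14Ac peptide complex in PBS pH 7.4 with Tween-20. Donor and acceptor beads at 10 ug/mL final added, 20 min light-protected before reading.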
G9a inh-1 = qHTS Assay for Inhibitors of Histone Lysine Methyltransferase G9a. G9a H3K9 monomethylation, AlphaScreen, 2 h. Potency, µM (series often up to 102 µM), hits mostly inhibitors. actives 8.8% (n = 350,000). AID 504332, 2011; also: nearly all actives have a fitted effect of over 75% in size
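Quantitative HTS format: methyltransferase activity on a biotin-tagged H3K9 peptide is measured by AlphaScreen, using a rabbit anti-monomethyl-H3K9 antibody with streptavidin donor and anti-IgG acceptor beads. Final levels are 20 nM enzyme, 500 nM peptide, 20 uM SAM; 2 h RT.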
JMJD2E confirm = Confirmation qHTS Assay for Inhibitors of Human Jumonji Domain Containing 2E (JMJD2E) | shares compounds with JMJD2A Tudor inh | Recombinant JMJD2E, FDH-coupled NADH fluorescence (FDH is formaldehyde dehydrogenase) | Potency, µM (highest dose often 56.8 µM), most hits filed as inhibitors | actives 93% (n = 140) | AID 2677, 2010
FDH inh = Counterscreen for JMJD2E Inhibitors: qHTS Assay for Inhibitors of Formaldehyde Dehydrogenase (FDH). shares compounds with JMJD2A Tudor inh. actives 10% (n = 140). Potency, µM (titrated, usually from 56.7 µM), usual class: inhibitors. FDH enzyme assay, NADH fluorescence kinetic
JMJD2E MALDI inh = MALDI-TOF-MS Assay for Inhibitors of Human Jumonji Domain Containing 2E (JMJD2E); shares compounds with JMJD2A Tudor inh; recombinant JMJD2E demethylation, MALDI-TOF-MS; Potency, µM, hits mostly inhibitors; actives 90% (n = 45);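 active = compounds whose IC50 for blocking JMJD2E demethylation is below 100 µM; inconclusive = dose dependent effect but IC50 above 100 µM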
G9a inh-2 = qHTS Assay for Inhibitors of Histone Lysine Methyltransferase G9a: Hit Confirmation | shares compounds with JMJD2A Tudor inh | G9a H3K9 monomethylation, AlphaScreen, 2 h | Potency, µM, most hits filed as inhibitors | actives 89% (n = 370) | AID 588344, 2011; also: nearly all actives have a fitted effect of over 65% in size
Large screens that a line does not name were inactive (follow-up assays come after a bar, where shown). Unless noted, calls follow the shape of the dose curve; as a rule, active = well fitted curve in the direction sought with a large enough effect; inconclusive = small, poorly fitted or top-dose-only effect, or another doubt; inactive = no such curve, though single readings can be large; an effect the other way counts as inactive or inconclusive.

CCN(CC)c1ccc(NC(=O)Nc2cccc(C(C)=O)c2)cc1	JMJD2A Tudor inh 35µM, BAZ2B inh 32µM, G9a inh-1 1.8µM (no result: L3MBTL1 inh) | G9a inh-2 3.2
Cc1cc2c(s1)c1cnn(Cc3c(C)cc(F)cc3C)c(=O)c1n2C	none (no result: HP1b chromo inh, L3MBTL1 inh, BAZ2B inh, G9a inh-1)
O=C(c1ccccc1Cl)N1CCCCC1CCN1CCCCC1 (configuration not stated)	none (no result: L3MBTL1 inh)
Cc1ccc(CSc2nc3ccncc3n2Cc2nc(-c3ccccc3C)oc2C)cc1	JMJD2A Tudor inh inconclusive, G9a inh-1 inconclusive (no result: L3MBTL1 inh)
CCc1ccc(NC(=O)NCC2CCN(c3ccc(OC)cc3)C2)cc1 (configuration not stated)	G9a inh-1 inconclusive (no result: L3MBTL1 inh) | G9a inh-2 0.89
COc1ccc2c(c1)c1c(c(=O)n(-c3ccc(F)c(Cl)c3)c(=O)n1Cc1ccccc1F)n2C	none (no result: L3MBTL1 inh)
Cn1c(SCC(=O)Nc2ccc3c(c2)oc2ccccc23)nnc1-c1ccccc1	JMJD2A Tudor inh inconclusive, G9a inh-1 2µM (no result: L3MBTL1 inh) | G9a inh-2 7.1
CCOC(=O)N1CCc2c(sc(NCc3cccs3)c2C(=O)Nc2ccc(OC)cc2OC)C1	JMJD2A Tudor inh 3.2µM, BAZ2B inh inconclusive, G9a inh-1 2.8µM (no result: L3MBTL1 inh) | G9a inh-2 3.6
CCCCOc1ccc(C(=O)N2CCN(CCc3ccncc3)CC2)cc1	BAZ2B inh inconclusive (no result: L3MBTL1 inh)
COc1ccc(-c2nnc(SCC(=O)NC(=O)Cc3ccccc3)n2C)cc1	G9a inh-1 inconclusive | G9a inh-2 inconclusive
Cc1cccc(CNc2ncncc2-c2ccccc2Cl)c1	none (no result: JMJD2A Tudor inh, HP1b chromo inh, L3MBTL1 inh, BAZ2B inh)
COc1ccc(C(=O)c2c(N)c(-c3nc(-c4ccccc4)cs3)c3ccccn23)cc1	none (no result: L3MBTL1 inh)
CN(C)c1ccc(NC(=O)COC(=O)CCC(=O)c2ccc(F)cc2)cc1	JMJD2A Tudor inh inconclusive, BAZ2B inh inconclusive, G9a inh-1 2.5µM (no result: L3MBTL1 inh) | G9a inh-2 7.1
Oc1ccc(COCc2ccccc2)c2cccnc12	JMJD2A Tudor inh inconclusive, L3MBTL1 inh 8.9µM, BAZ2B inh 28µM | JMJD2E confirm 23µM | FDH inh inactive | JMJD2E MALDI inh 25
CC(C(=O)NC(=O)NC1CCCCC1)N1CCN(c2ccc(O)cc2)CC1 (configuration not stated)	JMJD2A Tudor inh 22µM, HP1b chromo inh 79µM, BAZ2B inh inconclusive, G9a inh-1 1.3µM | G9a inh-2 0.56
O=C(CSc1nc2ccccc2s1)Nc1ccc(Cl)c(C(=O)O)c1	JMJD2A Tudor inh 50µM, HP1b chromo inh inconclusive, G9a inh-1 2.8µM | G9a inh-2 2.8
CCN(CC)c1ccc(NC(=O)CN2CCN(CC(=O)Nc3ccccc3F)CC2)cc1	JMJD2A Tudor inh inconclusive, BAZ2B inh inconclusive, G9a inh-1 inconclusive | G9a inh-2 6.3
COCCNC(=O)c1ccc(C)cc1C	none
CCc1cccc(C)c1NC(=O)c1cccc(N(C)C)c1	BAZ2B inh 89µM, G9a inh-1 inconclusive | G9a inh-2 8.9
CCn1c2ccccc2c2cc(CN3CCN(Cc4cc(OC)c(O)c(OC)c4)CC3)ccc21	JMJD2A Tudor inh 11µM, HP1b chromo inh inconclusive, BAZ2B inh 22µM, G9a inh-1 0.71µM (no result: L3MBTL1 inh) | G9a inh-2 18
Cc1cc(C)cc(N2C(=O)CC(Sc3ncn[nH]3)C2=O)c1 (configuration not stated)	JMJD2A Tudor inh inconclusive, HP1b chromo inh inconclusive (no result: G9a inh-1) | JMJD2E confirm 6.3µM | FDH inh 0.28µM
CCCOc1ccc(-c2nn(-c3ccccc3)cc2/C=C2\SC(N)=NC2=O)cc1C	none
O=C(COc1cccc2ccccc12)NNC(=O)c1cnccn1	none
O=C(C1CCCO1)N1CCN(Cc2c(O)ccc3ccccc23)CC1 (configuration not stated)	JMJD2A Tudor inh 79µM, G9a inh-1 1.4µM (no result: L3MBTL1 inh) | G9a inh-2 0.36
Cc1cccc(C)c1NC(=O)CSc1nccn1C	none (no result: L3MBTL1 inh)
CC1(C)CC(=O)c2cc(-c3nc(-c4ccc(Br)cc4)cs3)c(=O)n(-c3ccccc3)c2C1	none (no result: L3MBTL1 inh)
CCOC(=O)Nc1c(C(=O)OC)[nH]c2cc(OC)ccc12	none
O=C(CN1CCN(c2ccc(O)cc2)CC1)Nc1ccccc1C(=O)NCCc1ccccc1	JMJD2A Tudor inh inconclusive, HP1b chromo inh inconclusive, G9a inh-1 inconclusive | G9a inh-2 1.3
CCN1C(=O)/C(=C2\Sc3ccccc3N2CC)OC1=S	JMJD2A Tudor inh inconclusive
CCn1c(SCC(=O)Nc2sc3c(c2C#N)CCCC3)nnc1-c1ccco1	G9a inh-1 inconclusive (no result: L3MBTL1 inh) | G9a inh-2 28
CC(=O)Nc1cccc(C)c1	none
CCOc1ccc2c(c1)c(=O)c(C(=O)c1ccc(CC)cc1)cn2CC(=O)Nc1ccc2c(c1)OCCO2	none (no result: L3MBTL1 inh)
Cc1ccc(Cl)cc1N1CCN(C(=O)CCCCCn2c(=O)[nH]c3ccccc3c2=O)CC1	JMJD2A Tudor inh inconclusive (no result: L3MBTL1 inh)
CCOC(=O)c1ccccc1NC(=O)N1CCC(CN2CCCCC2)CC1	none (no result: L3MBTL1 inh)
O=C(CSc1nnc(NC(=O)C2CC(=O)N(c3ccccc3)C2)s1)NCc1ccco1 (configuration not stated)	JMJD2A Tudor inh inconclusive, G9a inh-1 inconclusive (no result: L3MBTL1 inh)

Bioassay records from PubChem.
